The record followed here is PubChem BioAssay (NCI).

This is part of a sample that, as a whole, favours compounds with a hit. Of some 79,000 tested, about 15% had one in any assay. Values without a mark were called inactive. The source made the active and inactive calls. No stated cut-off is given here; in the data, active means growth inhibition above about 70%; inactive means the rest.

Test [1] in a line: NCI Yeast Anticancer Drug Screen. Data for the rad50 strain (AID 155).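 Further: 0% = growth of vehicle-only cultures of the same strain.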 Conditions: S. cerevisiae rad50 strain growth inhibition, hits give high values. The gist of the method: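 Relative growth inhibition (compound vs vehicle) was measured in yeast with a defined repair-gene alteration.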
A short description of test [2]: NCI Yeast Anticancer Drug Screen. Data for the mec2-1 strain (AID 157). Conditions: S. cerevisiae mec2-1 strain, hits give high values. In outline:
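Compounds were applied to mec2-1 yeast cells. Their growth was then compared with that of vehicle-treated cultures to give growth inhibition.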

A short description of test [3]: NCI Yeast Anticancer Drug Screen. Data for the sgs1 mgt1 strain (AID 161).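 Further: 0% = growth of cultures given vehicle only.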 Conditions: S. cerevisiae sgs1 mgt1 strain, hits give high values. In outline:
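This yeast growth screen uses a strain with defined DNA-repair lesions; compound-treated growth is compared with vehicle-treated growth.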

Test [4] can be described thus: NCI Yeast Anticancer Drug Screen. Data for the cln2 rad14 strain (AID 165).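 Further: 0% = growth equal to vehicle treated cultures.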 Conditions: S. cerevisiae cln2 rad14 strain, hits give high values. The gist of the method: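 Strain: cln2 rad14 yeast, altered in cell cycle control and DNA damage repair. Read-out: growth inhibition vs vehicle.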
Test [5] can be described thus: NCI Yeast Anticancer Drug Screen. Data for the bub3 strain (AID 167). Conditions: S. cerevisiae bub3 mutant strain, hits give high values. The gist of the method: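 Screening used yeast with an engineered genetic alteration affecting cell cycle control. Compound-exposed cultures were compared with vehicle cultures, and reduced growth was taken as inhibition.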
A short description of test [6]: NCI Yeast Anticancer Drug Screen. Data for the mlh1 rad18 strain (AID 175). Conditions: S. cerevisiae mlh1 rad18 strain growth inhibition, hits give high values. The gist of the method:
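A repair-deficient yeast strain is exposed to test compound, and growth is scored relative to vehicle-treated controls.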

The mark [7] stands for this setting: at 5.0 µM (retest, dose inferred, filed as 0.5).
Where [8] appears, read: at 50.0 µM (retest, dose inferred, filed as 5.0).

Take `O=C(O)C1CCCCC1.[Ag]`: the growth inhibition in test [1] (setting [7]) was 43%; in test [1] (setting [8]), 99% (active); in test [1] (at 50.0 µM) it was 90.3% (active); in test [2] (setting [7]), 42%; in test [2] (setting [8]), 99% (active); in test [2] (at 50.0 µM), 92% (active). Further, the growth inhibition was 99% (active) in test [3] (setting [7]); 99% (active) in test [3] (setting [8]); 93.2% (active) in test [3] (at 50.0 µM); 99% (active) in test [4] (setting [7]); 99% (active) in test [4] (setting [8]); 91% (active) in test [4] (at 50.0 µM). The growth inhibition in test [5] (setting [7]) is 99% (active); in test [5] (setting [8]), 100% (active); in test [5] (at 50.0 µM), 90.6% (active); in test [6] (setting [7]), 34%; in test [6] (setting [8]), 100% (active); in test [6] (at 50.0 µM), 90.5% (active).
Take `BrCC1(CBr)COC1`: the growth inhibition in test [1] (setting [7]) was 4%; in test [1] (setting [8]) it was 47%; in test [1] (at 50.0 µM) it was 3.85%; in test [2] (setting [7]) it was 5%; in test [2] (setting [8]) it was 64%; in test [2] (at 50.0 µM), 2.2%. Also, the growth inhibition in test [3] (setting [7]) was 6%; in test [3] (setting [8]) it was 56%; in test [3] (at 50.0 µM), 7.75%; in test [4] (setting [7]) it was -3%; in test [4] (setting [8]), 30%; in test [4] (at 50.0 µM), -8.15%. For the same compound, the growth inhibition in test [5] (setting [7]) is 29%; in test [5] (setting [8]) it was 94% (active); in test [5] (at 50.0 µM), 87% (active); in test [6] (setting [7]), 2%; in test [6] (setting [8]), 87% (active); in test [6] (at 50.0 µM), 9.45%.
Take `Oc1ccccc1C(c1cc2c(cc1O)OCO2)N1CCOCC1` (stereo not given): the growth inhibition in test [1] (setting [7]) is -23%; in test [1] (setting [8]) it was 99% (active); in test [1] (at 50.0 µM) it was 87.3% (active); in test [2] (setting [7]), -28%; in test [2] (setting [8]) it was 100% (active); in test [2] (at 50.0 µM), 88.7% (active). For the same compound, the growth inhibition in test [3] (setting [7]) was -51%; in test [3] (setting [8]), 99% (active); in test [3] (at 50.0 µM), 89.8% (active); in test [4] (setting [7]), -12%; in test [4] (setting [8]), 99% (active); in test [4] (at 50.0 µM), 91% (active). Also, the growth inhibition is -34% in test [5] (setting [7]); 99% (active) in test [5] (setting [8]); 91.3% (active) in test [5] (at 50.0 µM); 1% in test [6] (setting [7]); 99% (active) in test [6] (setting [8]); 91.9% (active) in test [6] (at 50.0 µM).
Take `CC1C(O)Oc2cc3c(cc2C1c1ccccc1O)OCO3` (stereo not given): the growth inhibition in test [1] (setting [7]) was -10%; in test [1] (setting [8]), 77% (active); in test [1] (at 50.0 µM) it was 61.8%; in test [2] (setting [7]) it was -41%; in test [2] (setting [8]) it was 84% (active); in test [2] (at 50.0 µM), 32.1%. Besides, the growth inhibition was -33% in test [3] (setting [7]); 40% in test [3] (setting [8]); 56.5% in test [3] (at 50.0 µM); 20% in test [4] (setting [7]); 87% (active) in test [4] (setting [8]); 69.7% in test [4] (at 50.0 µM). For the same compound, the growth inhibition in test [5] (setting [7]) is 25%; in test [5] (setting [8]), 84% (active); in test [5] (at 50.0 µM), 38.6%; in test [6] (setting [7]), -13%; in test [6] (setting [8]) it was 90% (active); in test [6] (at 50.0 µM), 54.5%.
On to `COc1ccc(-c2nc3c(C(=O)NCCN(C)C)cccc3c3ccccc23)cc1`, for which the growth inhibition in test [1] (setting [7]) was 14%; in test [1] (setting [8]), 42%; in test [1] (at 50.0 µM), 70.5% (active); in test [2] (setting [7]) it was 17%; in test [2] (setting [8]) it was 9%; in test [2] (at 50.0 µM), 56%. Moreover, the growth inhibition in test [3] (setting [7]) is -12%; in test [3] (setting [8]) it was 55%; in test [3] (at 50.0 µM) it was 13.9%; in test [4] (setting [7]), 3%; in test [4] (setting [8]), 37%; in test [4] (at 50.0 µM), 0.85%. Besides, the growth inhibition in test [5] (setting [7]) is 8%; in test [5] (setting [8]), 54%; in test [5] (at 50.0 µM), -15.3%; in test [6] (setting [7]), 10%; in test [6] (setting [8]), 37%; in test [6] (at 50.0 µM) it was 89.5% (active).
Turning to `Cc1ccccc1Oc1ccccc1N`, the growth inhibition in test [1] (setting [7]) was 12%; in test [1] (setting [8]), 38%; in test [1] (at 50.0 µM), 79.2% (active); in test [2] (setting [7]), -26%; in test [2] (setting [8]), 15%; in test [2] (at 50.0 µM), 65.9%. Besides, the growth inhibition in test [3] (setting [7]) was -1%; in test [3] (setting [8]), 1%; in test [3] (at 50.0 µM), 69.8%; in test [4] (setting [7]) it was 9%; in test [4] (setting [8]) it was 34%; in test [4] (at 50.0 µM), 78.4% (active). The growth inhibition in test [5] (setting [7]) was -16%; in test [5] (setting [8]), 10%; in test [5] (at 50.0 µM), 58.6%; in test [6] (setting [7]), -15%; in test [6] (setting [8]), 39%; in test [6] (at 50.0 µM), 81.8% (active).
`Cn1c(=O)cc[nH]c1=O`: the growth inhibition is -1% in test [1] (setting [7]); 3% in test [1] (setting [8]); 4.85% in test [1] (at 50.0 µM); 0% in test [2] (setting [7]); -1% in test [2] (setting [8]); 3.9% in test [2] (at 50.0 µM). Besides, the growth inhibition in test [3] (setting [7]) is 0%; in test [3] (setting [8]), 2%; in test [3] (at 50.0 µM) it was 5.45%; in test [4] (setting [7]), 0%; in test [4] (setting [8]), -1%; in test [4] (at 50.0 µM) it was -0.75%. The growth inhibition was 1% in test [5] (setting [7]); -5% in test [5] (setting [8]); 98.8% (active) in test [5] (at 50.0 µM); -5% in test [6] (setting [7]); 1% in test [6] (setting [8]); 14.2% in test [6] (at 50.0 µM).
`CN(C)N=Nc1c(-c2ccccc2)n[nH]c1-c1ccccc1`: the growth inhibition in test [1] (setting [7]) is 95% (active); in test [1] (setting [8]) it was 99% (active); in test [1] (at 50.0 µM), 99.6% (active); in test [2] (setting [7]) it was 99% (active); in test [2] (setting [8]), 100% (active); in test [2] (at 50.0 µM), 99.5% (active). Besides, the growth inhibition was 99% (active) in test [3] (setting [7]); 100% (active) in test [3] (setting [8]); 99.3% (active) in test [3] (at 50.0 µM); 99% (active) in test [4] (setting [7]); 99% (active) in test [4] (setting [8]); 99.5% (active) in test [4] (at 50.0 µM). Also, the growth inhibition is 99% (active) in test [5] (setting [7]); 99% (active) in test [5] (setting [8]); 99.5% (active) in test [5] (at 50.0 µM); 99% (active) in test [6] (setting [7]); 100% (active) in test [6] (setting [8]); 99.5% (active) in test [6] (at 50.0 µM).
For the compound `COc1ccc(C(=O)Cc2ccc(Cl)cc2)cc1OC`, the growth inhibition in test [1] (setting [7]) is -12%; in test [1] (setting [8]) it was -1%; in test [1] (at 50.0 µM), 6.3%; in test [2] (setting [7]) it was -7%; in test [2] (setting [8]) it was -13%; in test [2] (at 50.0 µM), 2.65%. The growth inhibition in test [3] (setting [7]) was -14%; in test [3] (setting [8]), -17%; in test [3] (at 50.0 µM) it was 10.5%; in test [4] (setting [7]), 9%; in test [4] (setting [8]), -3%; in test [4] (at 50.0 µM), -4.45%. The growth inhibition in test [5] (setting [7]) was -1%; in test [5] (setting [8]) it was -1%; in test [5] (at 50.0 µM) it was 3.55%; in test [6] (setting [7]), -17%; in test [6] (setting [8]), -22%; in test [6] (at 50.0 µM) it was 16.6%.
Turning to `CN(C)c1ccc(/C=C(/C#N)c2ccc(Cl)cc2)cc1`, the growth inhibition in test [1] (setting [7]) is -16%; in test [1] (setting [8]) it was -18%; in test [1] (at 50.0 µM) it was 3.45%; in test [2] (setting [7]), 0%; in test [2] (setting [8]) it was 8%; in test [2] (at 50.0 µM), 13.2%. Moreover, the growth inhibition in test [3] (setting [7]) was 3%; in test [3] (setting [8]), 15%; in test [3] (at 50.0 µM), -10.3%; in test [4] (setting [7]), 27%; in test [4] (setting [8]), -6%; in test [4] (at 50.0 µM), 64.4%. The growth inhibition is 6% in test [5] (setting [7]); -25% in test [5] (setting [8]); 7% in test [5] (at 50.0 µM); -17% in test [6] (setting [7]); -18% in test [6] (setting [8]); 5.5% in test [6] (at 50.0 µM).
